High-throughput results deposited in PubChem by National Center for Advancing Translational Sciences (NCATS).
Only some compounds are listed: those with a hit (about 8.9% of all), similar ones and a draw of the others.
KB-V1 MDR tox – qHTS assay for MDR1-selective chemotherapeutics: Primary screen using the drug-selected MDR subline cells KB-V1; 3.4% of 400,000 active; AID 1347076, 2019; KB-V1 MDR cells viability, CellTiter-Glo, 72 h; Potency, µM (doses to about 46.1 µM), actives largely listed as cytotoxic; note: potency is the fitted concentration of half-maximal effect; % is set by controls: 0 for no effect and ±100 for the full control effect; nearly all actives have a fitted effect of over 60% in size
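Compound-treated KB-V1 multidrug-resistant cells, 72 h, 37 degrees C; viability by CellTiter-Glo. Fitted qHTS curves give the values.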
KB-3-1 tox – qHTS assay for MDR1-selective chemotherapeutics: Primary screen using the parental adenocarcinoma cell KB-3-1; AID 1347075, 2019; KB-3-1 viability, CellTiter-Glo ATP luminescence, 72 h; 1.4% of 400,000 active; Potency, µM (doses to about 46.1 µM), usual class: cytotoxic; note: potency is the fitted concentration of half-maximal effect; % is set by controls: 0 for no effect and ±100 for the full control effect; nearly all actives have a fitted effect of over 60% in size
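Parental KB-3-1 viability, qHTS format: 72 h compound exposure, 37 °C; CellTiter-Glo; media-only wells and DMSO plates as controls; concentration-effect fits on corrected data.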
D3 ag – qHTS of D3 Dopamine Receptor Agonist: qHTS. D(3) dopamine receptor (Homo sapiens), P35462. D3R DiscoveRx beta-arrestin cells, luminescence, 90 min. max activation, %. 0.58% of 410,000 active; in the data active = max activation above about 30%; note: 0% is about no effect
Target sequence (P35462 whole entry, looked up): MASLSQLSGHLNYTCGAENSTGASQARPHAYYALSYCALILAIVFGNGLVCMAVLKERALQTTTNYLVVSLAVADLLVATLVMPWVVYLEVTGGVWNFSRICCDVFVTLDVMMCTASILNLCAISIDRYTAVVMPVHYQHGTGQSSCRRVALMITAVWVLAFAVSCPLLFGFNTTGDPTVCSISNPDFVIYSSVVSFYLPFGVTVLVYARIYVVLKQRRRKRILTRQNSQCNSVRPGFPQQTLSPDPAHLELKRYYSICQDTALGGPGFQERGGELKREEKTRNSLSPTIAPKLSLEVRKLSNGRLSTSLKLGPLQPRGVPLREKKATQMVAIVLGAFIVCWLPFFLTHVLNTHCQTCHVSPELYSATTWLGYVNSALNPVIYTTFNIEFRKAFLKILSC
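Agonist-mode cell screen: cells plated at 1500/well and incubated overnight at 37 °C, then exposed to library compounds for 90 min at 37 °C. Detection reagent was added for 30–60 min at room temperature, and luminescence was read.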
SW480 rerep – A quantitative high throughput screen for small molecules that induce DNA re-replication in SW480 colon adenocarcinoma cells. SW480 DNA re-replication, Hoechst DNA content imaging, 48 h. Potency, µM (titrated, usually from 46.1 µM), for inactives: at the top dose re-replication activation, actives largely listed as activators. 1.8% of 340,000 active. AID 624297, 2012; note: potency is the fitted concentration of half-maximal effect; % of control where 0% means no effect; nearly all actives have a fitted effect of over 55% in size
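Readout is total intensity of Hoechst-stained nuclei, excited at 405 nm and collected at 500-530 nm. Compound treatment lasted 48 hr at 37 C in 5% CO2 before staining.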
MCF10A rerep – A quantitative high throughput screen for small molecules that induce DNA re-replication in MCF 10a normal breast cells; Potency, µM (top dose mostly 46.1 µM), without a hit: at the highest dose activity, positive = re-replication, hits mostly activators; MCF 10A DNA re-replication, Hoechst nuclear intensity, 48 h; 2.9% of 350,000 active; note: potency is the fitted concentration of half-maximal effect; % of control where 0% means no effect; nearly all actives have a fitted effect of over 50% in size
DRD3 antagonist – qHTS of D3 Dopamine Receptor Antagonist: qHTS | D3R cells, DiscoveRx beta-arrestin luminescence, antagonist mode; hits give low values | max response, negative = inhibition, % | 2.5% of 360,000 active | AID 652054, 2013; in the data active = max response below about -50%; inconclusive = no clear call, values can overlap the other calls; note: % is set by controls: 0 for no effect and ±100 for the full control effect
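Cells expressing the human receptor were seeded at 1500 cells/well, incubated overnight at 37 degrees C in 5% CO2, then exposed to library compounds with dopamine controls for 90 minutes at 37 degrees C before luminescent detection.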
The depositor's hits bear a star. Unless noted, calls come from the whole dose curve; as a rule, active = well fitted curve in the direction sought with a large enough effect; inconclusive = small, poorly fitted or top-dose-only effect, or another doubt; inactive = no such curve, though single readings can be large; an effect the other way counts as inactive or inconclusive.

Screening CN(C)c1ccc(C=Nc2cnc3ccccc3c2)cc1 returned KB-V1 MDR tox inactive and KB-3-1 tox inactive.
For S=c1[nH]nc(-c2cccnc2)n1/N=C/c1ccccc1 the results were KB-V1 MDR tox inactive, KB-3-1 tox inactive, D3 ag 5, SW480 rerep -13%, MCF10A rerep 7% and DRD3 antagonist -25.
Cc1ccc(CNS(=O)(=O)c2cc3c(cc2Cl)NC(=O)CO3)o1 was read as KB-V1 MDR tox inactive, KB-3-1 tox inactive and D3 ag -7.
For S=c1[nH]cnc2scc(-c3ccc(Br)cc3)c12 the results were KB-V1 MDR tox inconclusive, KB-3-1 tox inconclusive, D3 ag -8, SW480 rerep 12µM*, MCF10A rerep inconclusive and DRD3 antagonist -1.
Screening COc1ccc(C(=O)NCC(c2ccc(N(C)C)cc2)N2CCc3ccccc32)cc1OC (centres undefined) returned KB-V1 MDR tox inactive, KB-3-1 tox inactive and D3 ag -12.
`COc1ccc(C(CNC(=O)COc2ccc(Cl)c(C)c2)N2CCCCC2)cc1` (centres undefined) gave KB-V1 MDR tox inactive, KB-3-1 tox inactive, D3 ag -19, SW480 rerep -6%, MCF10A rerep inconclusive and DRD3 antagonist -95*.
`Cc1ccc(NC(=O)COc2ccccc2)c(NC(=O)c2ccccc2C)c1` gave KB-V1 MDR tox 5.8µM*, KB-3-1 tox inactive, D3 ag 1, SW480 rerep inconclusive, MCF10A rerep 4% and DRD3 antagonist 20.
`CC(C)Oc1cccc(NC(=O)C2CCN(S(=O)(=O)Cc3ccccc3)CC2)c1` gave KB-V1 MDR tox inactive, KB-3-1 tox inactive and D3 ag -10.
O=C(NCCc1ccc(Cl)cc1)c1ccc(CSCc2cccc(Cl)c2)o1 was read as KB-V1 MDR tox inactive, KB-3-1 tox inactive and D3 ag -4.
For CN(C)S(=O)(=O)c1cccc(C(=O)Nc2ccc(Cl)cn2)c1 the results were KB-V1 MDR tox 23µM*, KB-3-1 tox inactive, D3 ag -10, SW480 rerep 4%, MCF10A rerep -2% and DRD3 antagonist -77*.
Screening Cc1cc(C(=O)NCc2cccnc2)no1 returned KB-V1 MDR tox inactive, KB-3-1 tox inactive, D3 ag -17, SW480 rerep -7%, MCF10A rerep 2% and DRD3 antagonist 27.
Screening Oc1ccc(CN2CCCCC2)c2cccnc12 returned KB-V1 MDR tox inconclusive, KB-3-1 tox inconclusive, D3 ag -32, SW480 rerep 7%, MCF10A rerep -1% and DRD3 antagonist inconclusive.
Screening N#C/C(=C\c1cccc(NC(=O)c2ccccc2Cl)c1)C(=O)NCCc1ccccc1 returned KB-V1 MDR tox inactive, KB-3-1 tox inconclusive, D3 ag -4, SW480 rerep 18µM*, MCF10A rerep inconclusive and DRD3 antagonist -25.
For O=C(NC(=S)Nc1ccc(S(=O)(=O)Nc2ncccn2)cc1)c1ccc(Br)cc1 the results were KB-V1 MDR tox inactive, KB-3-1 tox inactive, D3 ag -4, SW480 rerep 18µM*, MCF10A rerep 2% and DRD3 antagonist -18.
For CC(C)c1ccc(OCC(=O)Nc2ccc(S(=O)(=O)Nc3ncccn3)cc2)cc1 the results were KB-V1 MDR tox inactive, KB-3-1 tox inactive and D3 ag 1.
COc1cc(/C=N\NC(=O)CN2CCOCC2)ccc1OCC(=O)Nc1ccc(C)c(C)c1 was read as KB-V1 MDR tox inactive, KB-3-1 tox inactive, D3 ag 1, SW480 rerep 1%, MCF10A rerep 2% and DRD3 antagonist 12.
Screening Nc1nc2n(n1)C(c1cccs1)CC(c1ccc(F)cc1)N2 (centres undefined) returned KB-V1 MDR tox inactive, KB-3-1 tox inactive, D3 ag 2, SW480 rerep -6%, MCF10A rerep 21% and DRD3 antagonist -13.
Screening CCOc1ccc(CCNc2ncnc3onc(C)c23)cc1OCC returned KB-V1 MDR tox inactive, KB-3-1 tox 2.6µM* and D3 ag 8.
Screening Cn1nc(C(F)(F)F)c2cc(NC(=O)OCc3ccc(C(C)(C)C)cc3)sc21 returned KB-V1 MDR tox inactive, KB-3-1 tox inactive, D3 ag 4, SW480 rerep 15%, MCF10A rerep 15µM* and DRD3 antagonist -4.
For CCN(CC)CCCNc1oc(-c2ccc(OC)c(OC)c2)nc1C#N the results were KB-V1 MDR tox inactive, KB-3-1 tox inactive, D3 ag -6, SW480 rerep -3%, MCF10A rerep 4% and DRD3 antagonist 5.
Screening CCCN(CCC)CCCNC(=O)c1cc2c(=O)n(CC)c3ccccc3c2s1 returned KB-V1 MDR tox inconclusive, KB-3-1 tox 23µM*, D3 ag -19, SW480 rerep inconclusive, MCF10A rerep inconclusive and DRD3 antagonist -10.
For N#Cc1c(-n2ncnc2-c2ccccc2C(F)(F)F)sc2c1CCCCC2 the results were KB-V1 MDR tox inactive, KB-3-1 tox inactive and D3 ag 3.
For CC(Oc1cccc(Cl)c1)C(=O)Nc1ccccc1N1CCCCC1 (centres undefined) the results were KB-V1 MDR tox inconclusive, KB-3-1 tox inactive, D3 ag 8, SW480 rerep 1%, MCF10A rerep inconclusive and DRD3 antagonist -26.
O=C(Nc1ccc(Br)cc1F)c1cc2nc(-c3ccco3)cc(C(F)(F)Cl)n2n1 was read as KB-V1 MDR tox inconclusive, KB-3-1 tox inactive and D3 ag 7.
Cc1ccc2nc(SCC(=O)Nc3cc([N+](=O)[O-])ccc3F)[nH]c2c1 was read as KB-V1 MDR tox 21µM*, KB-3-1 tox inactive, D3 ag -21, SW480 rerep -3%, MCF10A rerep inconclusive and DRD3 antagonist -20.
`COc1c(C)cc(S(=O)(=O)NCc2ccco2)c(C)c1C` gave KB-V1 MDR tox inactive, KB-3-1 tox inactive, D3 ag 31*, SW480 rerep -8%, MCF10A rerep 0% and DRD3 antagonist 4.
